ELG1 genotoxic: qHTS screen for small molecules that induce genotoxicity in human embryonic kidney (HEK293T) cells expressing luciferase-tagged ELG1; HEK293T ELG1-luciferase reporter, luminescence, 16 h; Potency, µM (titrated, usually from 46 µM), most hits filed as activators; 330,000 compounds, 1.3% hits; further: nearly all actives have a fitted effect of over 60% in size
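Reporter readout depends on ELG1 protein level, which increases with genetic stress. After 16 hr compound exposure at 37 °C, luciferase activity was quantified using ONE-Glo.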
NPC1 prom act: qHTS Assay for NPC1 Promoter Activators | Huh7 NPC1 promoter luciferase reporter, 24 h | 320,000 compounds, 2.4% hits | Potency, µM (top dose mostly 9.22 µM), hits mostly activators; further: nearly all actives have a fitted effect of over 60% in size
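Stably transfected Huh7 (NPC1 promoter→luciferase), 1500 cells/well in Opti-MEM + 10% FBS, 2 h settle, then compound 24 h at 37 °C. Luminescence after 10 min with Amplite reagent.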
Luc counter: Counterscreen for Luciferase (Kinase-Glo TM) Inhibition; Luciferin 4-monooxygenase (Photuris pensylvanica), Q27757; Kinase-Glo luciferase, ATP luminescence, 8 min; Potency, µM (series often up to 38.3 µM), hits mostly inhibitors; 200,000 compounds, 0.28% hits; AID 1379, 2008; further: nearly all actives have a fitted effect of over 60% in size
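Recombinant Kinase-Glo luciferase, 10 uM ATP (linear range), luciferin; imidazole pH 7.2 / KCl / MgCl2 / Tween / BSA buffer; 8 min RT; luminescence.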
FLuc counter: qHTS profiling assay for firefly luciferase inhibitor/activator using purifed enzyme and Km concentrations of substrates (counterscreen for miR-21 project). 360,000 compounds, 6.9% hits. Luciferin 4-monooxygenase (Photinus pyralis), P08659. Potency, µM (top dose mostly 57.5 µM), actives largely listed as inhibitors. purified FLuc, Km substrates, luminescence inhibition; further: nearly all actives have a fitted effect of over 55% in size
Target sequence (P08659 whole entry, looked up): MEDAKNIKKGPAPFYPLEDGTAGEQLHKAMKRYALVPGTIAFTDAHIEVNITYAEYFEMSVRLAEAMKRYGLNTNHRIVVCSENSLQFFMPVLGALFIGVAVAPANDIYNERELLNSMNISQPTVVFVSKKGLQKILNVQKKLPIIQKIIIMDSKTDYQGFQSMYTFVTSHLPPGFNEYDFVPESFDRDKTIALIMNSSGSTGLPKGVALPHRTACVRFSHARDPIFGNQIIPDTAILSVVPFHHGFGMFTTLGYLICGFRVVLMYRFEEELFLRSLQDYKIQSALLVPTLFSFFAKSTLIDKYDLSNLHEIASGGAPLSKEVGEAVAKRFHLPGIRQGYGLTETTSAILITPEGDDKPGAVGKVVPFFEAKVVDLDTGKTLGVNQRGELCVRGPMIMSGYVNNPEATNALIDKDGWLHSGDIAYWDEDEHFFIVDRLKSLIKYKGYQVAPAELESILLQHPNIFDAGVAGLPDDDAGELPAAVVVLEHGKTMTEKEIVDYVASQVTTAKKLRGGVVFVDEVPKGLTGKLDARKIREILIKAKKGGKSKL
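Purified P. pyralis luciferase (10nM final) with 10uM D-luciferin and 10uM ATP (Km levels) in 50mM Tris acetate pH 7.5, 10mM Mg acetate, 0.01% Tween-20, 0.05% BSA; qHTS 6-point titration, ~60 µM downward; luminescence read.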
SMN2 splice up: qHTS Assay for Enhancers of SMN2 Splice Variant Expression. 210,000 compounds, 2.8% hits. HEK293 SMN2-luciferase splicing reporter, luminescence, 30-36 h. Potency, µM (highest dose often 46.1 µM), usual class: activators; further: nearly all actives have a fitted effect of over 55% in size
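HEK293 cells carry an SMN2 minigene-luciferase reporter in which exon 7 inclusion puts luciferase in frame. Cells were seeded at 2000 cells/well, attached for 10-12 hours, then exposed to compounds for 30-36 hours at 37C before ONE-Glo luminescence.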
Rab9 prom act: qHTS Assay for Rab9 Promoter Activators; Huh7 Rab9 promoter-luciferase reporter, luminescence, 24 h; 320,000 compounds, 2.8% hits; Potency, µM (highest dose often 9.22 µM), actives largely listed as activators; further: nearly all actives have a fitted effect of over 60% in size
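Huh7 cells stably carrying a Rab9 promoter-luciferase reporter, 1500 cells per well in OP-MEM I with 10% FBS, treated with compound 24 hours at 37C. Luciferase activity read by luminescence after 10 minutes with Amplite reagent.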
A number is an active result; - = inactive; ? = inconclusive; . = no result shown; [ ] = remark or other dose. Rows were chosen to be rich in hits. Some 7.4% of all compounds tested hit in one or more screens of this group. The call rests on the fitted dose curve; in most records, active means well fitted curve in the direction sought with a large enough effect; inconclusive means small, poorly fitted or top-dose-only effect, or another doubt; inactive means no such curve, though single readings can be large; an effect the other way counts as inactive or inconclusive.

SMILES	ELG1 genotoxic	NPC1 prom act	Luc counter	FLuc counter	SMN2 splice up	Rab9 prom act
CCCCOc1ccc(C(=O)Nc2cc(-c3ccc(C)cc3)no2)cc1	.	.	.	-	-	.
C=CCn1c(COc2ccc3c(c2)CCCC3)nnc1SCC(=O)Nc1cccc(SC)c1	-	-	-	13µM	-	-
C#CCn1c(=O)cc(C)c2ccccc21	-	-	-	-	-	-
CCC(=O)C1CCCN(C(=O)c2ccc3nc(-c4cccc(OC)c4)oc3c2)C1 (stereo not drawn)	?	1.4µM	.	8.5µM	.	1.6µM
O=C(COC(=O)COc1ccccc1[N+](=O)[O-])NCc1ccc2c(c1)OCO2	-	.	.	.	.	.
Cc1cccc(OCCCn2c(CO)nc3ccccc32)c1	-	-	.	13.5µM	.	?
CCOC(=O)C1CCCN(C(=O)c2cn(C)c3ccc(S(=O)(=O)N4CCCC4)cc3c2=O)C1 (stereo not drawn)	-	-	-	-	11µM	-
COC(=O)N/N=C\C=C\c1ccc2c(c1)OCO2	-	4µM	-	15µM	-	3.5µM
Nc1nc2ccccc2n1/N=C/c1ccc(Br)cc1	16µM	?	-	?	35µM	?
Cc1ccc2c(c1)cc1c(=O)n(CC(=O)N3CCCC3)nc(C)n12	-	-	.	-	.	-
Nc1ccc(-c2nc3c(Cl)c(N)ccc3[nH]2)cc1	-	?	-	12µM	?	?
Cc1nc(-c2noc(-c3ccccc3Cl)n2)c(C(F)(F)F)o1	-	?	.	15µM	.	-
Cc1ccc(NC(=O)CN(C)C(=O)C2CC(=O)N(Cc3ccccc3)C2)cc1 (stereo not drawn)	-	-	.	-	.	-
CCCc1nnc2n1N=C(c1ccc(C)cc1)CS2	-	-	.	-	.	-
O=c1c2ccccc2nc(N/N=C/c2c(O)ccc3ccccc23)n1O	-	-	-	1.9µM	-	-
Cc1ccsc1/C=N/NC(=O)c1cccs1	?	?	.	11µM	.	?
COc1ccc(OCC(=O)Nc2nccs2)cc1	?	0.56µM	10µM	3µM	.	0.45µM
CCOC(=O)c1sc(NC(=O)c2cccs2)cc1C	2.1µM	1.4µM	?	1.2µM	14µM	1.8µM
COc1cccc(NC(=O)CC(=O)c2ccc([N+](=O)[O-])cc2)c1	-	?	.	2.13µM	.	-[1.84 µM]
CC(C)(C)NC(=O)c1ccccc1NC(=O)c1ccc2c(c1)OCO2	-	-	-	-	-	-
N#Cc1ccc(C(=O)NC2=NCCS2)cc1	-	?	.	?	.	?
COc1ccc(S(=O)(=O)N(C)c2ccc(C(=O)N3CCCCC3)cc2)cc1OC	-	-	.	-	.	-
O=C(N/N=C/c1ccc2c(c1)OCO2)c1cccc2ccccc12	-	-	.	-	.	-
Cc1ccc(-n2nc3ccc(NC(=O)c4ccc5c(c4)OCO5)cc3n2)cc1	-	-	-	-	-	-
Nc1cc(C(=O)OCC(=O)c2ccc(CC(=O)N3CCOCC3)s2)ccc1Cl	-	-	.	?	.	-
SMILES	ELG1 genotoxic	NPC1 prom act	Luc counter	FLuc counter	SMN2 splice up	Rab9 prom act
Nc1nc(-c2cccs2)c(CC(=O)O)s1	-	-	-	-	-	-
Cc1ccc(C(=O)NC2CCN(Cc3ccccc3)CC2)cc1S(=O)(=O)N1CCOCC1	18.3µM	-	.	-	.	-
COc1cc(CN2CCN(c3ccc(C)cc3)CC2)cc([N+](=O)[O-])c1O	-	-	-	-	-	-
COc1ccc(C(=O)NCC(=O)OCC(=O)N2N=C(c3ccc(Cl)cc3)CC2c2ccco2)cc1OC (stereo not drawn)	-	-	-	-	-	-
COc1cc2cc3c(N)c(C(=O)NCc4ccco4)sc3nc2cc1OC	?	?	.	11µM	.	?
Cc1ccc(C(=O)Nc2cccc(C(=O)NCc3ccco3)c2)cc1	-	?	-	12µM	?	-
CN(Cc1cccc2ccccc12)Cc1cccc2ccccc12	.	.	-[7.66 µM]	.	-[9.22 µM]	.
Cc1cc2c(c(=O)n1Cc1ccccc1)C1O[C@](c3ccsc3)(Cc3ccccc31)O2	.	-[1.84 µM]	.	-[11.5 µM]	.	-[1.84 µM]
C/C(=N\NC(=O)c1cccc(N/N=C(\C)c2ccccc2)c1)c1ccccc1	-	?	-	13µM	20µM	?
COc1ccc(CNC(=O)CSc2nc(-c3ccccc3)cc(-c3cccs3)c2C#N)cc1	?	-	-	-	-	-
COc1ccc(NC(=O)NCCC2=CCCCC2)cc1	?	4µM	-	?	13µM	2.8µM
O=C(Nc1ccc(CN2CCOCC2)cc1)c1cccc(F)c1	16µM	2.8µM	-	9.5µM	13µM	2.8µM
COc1ccc(-n2c(=O)c(C)nc3cncnc32)cc1	.	.	-	.	-	.
Cc1ccc(NC(=S)NNC(=O)Nc2ccccc2)cc1	?	?	-	2.4µM	13µM	3.2µM
O=C(CSc1nnc(NC(=O)c2ccc(F)cc2)s1)NC1CC1	?	2.5µM	.	5.4µM	.	?
CN(C)c1ccc(NC(=O)c2ccc3nc[nH]c3c2)cc1	?	?	.	13µM	.	?
CC(C)(C)CC(=O)Nc1nnc(-c2cccs2)s1	-	3.2µM	-	-	13µM	3.2µM
CN1C(=O)/C(=C/c2cccc([N+](=O)[O-])c2)C(=O)N1c1ccccc1	?	-	.	15µM	.	-
CCOC(=O)c1c(C)n(OCc2ccccc2)c2ccc3c(no[n+]3[O-])c12	-	-	-	-	-	-
COc1cccc(NC(=O)c2cccc(C(=O)Nc3cccc(OC)c3)c2)c1	-	-	.	-	.	-
Cc1ccc(CNC(=O)/C=C/c2c(Cl)cccc2Cl)cc1	-	-	-	-	-	-
CC(=O)N/N=C(/C)c1ccc(NC(=O)c2csc(C)c2C)cc1	11.6µM	2.82µM	.	10.7µM	.	1.41µM
O=C(CNC(=O)c1ccc(Cl)cc1Cl)NCC1CCCO1 (stereo not drawn)	-	-	.	24µM	.	-
O=C(CCS(=O)(=O)c1ccc(Cl)cc1)NC1CCCC1	-	.	.	.	.	.
Cc1cc(-c2nnc3n2N=C(c2ccccc2)CS3)n[nH]1	?	-	.	-	.	-
SMILES	ELG1 genotoxic	NPC1 prom act	Luc counter	FLuc counter	SMN2 splice up	Rab9 prom act
Cc1ccc2c(c1)c1c(n2C)C(C(N)=O)CCC1 (stereo not drawn)	-	-	-	-	-	-
O=C(Nc1nccs1)c1ccc(N2C(=O)C3CCCCC3C2=O)cc1 (stereo not drawn)	?	-	-	21µM	-	-
Cc1nc(C)c(-c2ccc(SCc3ccccc3C)nn2)s1	-	-	.	13µM	.	-
C/C(=N\Nc1nc(C)cc(-c2ccccc2)n1)c1ccc(C)o1	-	-	-	?	-	-
CN(C)c1ccc(N=Nc2cccc3ccoc23)cc1	6.5µM	?	-[7.66 µM]	1.2µM	3.5µM	?
COc1ccc(CC2S/C(=N/N=C/c3ccc(O)cc3)NC2=O)cc1 (stereo not drawn)	?	-	-	0.426µM	-	?
CCc1noc(C)c1C(=O)OCC(=O)c1ccccc1OC	-	-	.	-	.	-
Cc1ccc(-c2noc(CSc3ccccc3)n2)cc1	7.3µM	1.8µM	-	2.1µM	?	1.8µM
CCCCn1c(N)c(N(C(=O)CSc2nnnn2-c2ccccc2C)C2CCCC2)c(=O)[nH]c1=O	-	-	.	-	.	-

From PubChem BioAssay
